p53ts 32C kill – kills p53ts cells at the permissive temperature | H1299-p53A138V at 32C, ATP luminescence viability, 24 h | Potency, µM (highest dose often 46.1 µM), for the others: at the highest dose activity change, negative = cytotoxicity, usual class: cytotoxic | 130,000 compounds, 0.93% hits;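 note: 0% = DMSO and -100% = full killing by reference compound; nearly all actives have a fitted effect of over 55% in size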
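H1299-p53 A138V cells (temperature-sensitive p53) exposed 24 h to up to 46 uM compound at 32C, where p53 is wild-type in conformation. Viability read as ATP luminescence and normalised to DMSO and 100 uM tamoxifen. AC50 fitted with the Hill equation.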
IkB sig inh – suppresses IkB signaling in ABC-DLBCL reporter cells; Potency, µM (top dose mostly 57.1 µM), for inactives: at the highest dose IkBa stabilization activation; AID 445; 110,000 compounds, 0.04% hits; ABC-DLBCL IkBa-CBG/CBR dual luciferase ratio, 4 h; response scale: scaled: untreated 0%, proteasome inhibitor 100%; active = well fitted curve in the direction sought with a large enough effect in the signal ratio, not every such curve was filed as active; inconclusive = small, poorly fitted or top-dose-only effect, or a change in a side signal; the % refers to the signal ratio;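 note: the direction sought is a rising ratio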
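Curves were fitted separately to fusion (green), unfused (red) and ratio luminescence, then classed by r2, magnitude and activity. Cells: OCI-Ly3, 4 h compound plus doxycycline at 37C; 10 uM MG-132 defined full response.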
FLuc inh – inhibitors of firefly luciferase; P08659; purified firefly luciferase, luminescence, 8 min; Potency, µM (titrated, usually from 57.1 µM), without a hit: at the highest dose activity change, negative = inhibition, usual class: inhibitors; 72,000 compounds, 2.2% hits; AID 411; note: % is set by controls: 0 for no effect and ±100 for the full control effect; nearly all actives have a fitted effect of over 40% in size
Target sequence (P08659 whole entry, looked up): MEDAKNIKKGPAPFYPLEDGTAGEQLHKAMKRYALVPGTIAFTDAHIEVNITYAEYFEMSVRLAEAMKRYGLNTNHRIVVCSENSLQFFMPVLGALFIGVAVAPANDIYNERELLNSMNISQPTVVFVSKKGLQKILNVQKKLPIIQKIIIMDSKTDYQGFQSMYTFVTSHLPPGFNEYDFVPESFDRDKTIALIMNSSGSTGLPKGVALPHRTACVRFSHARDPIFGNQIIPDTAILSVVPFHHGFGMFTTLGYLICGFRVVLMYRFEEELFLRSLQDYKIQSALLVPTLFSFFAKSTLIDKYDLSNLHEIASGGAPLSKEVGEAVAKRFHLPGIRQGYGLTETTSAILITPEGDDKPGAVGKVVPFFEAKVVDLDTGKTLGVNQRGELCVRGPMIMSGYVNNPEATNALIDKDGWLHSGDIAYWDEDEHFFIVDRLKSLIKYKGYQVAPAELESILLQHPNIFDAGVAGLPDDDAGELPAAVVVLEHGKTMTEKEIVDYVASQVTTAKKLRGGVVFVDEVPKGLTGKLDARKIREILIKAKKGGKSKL
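qHTS concentration-response profiling: light output of P. pyralis luciferase with luciferin and 10 uM ATP, imidazole buffer pH 7.2. Read by luminescence after 8-min room-temperature incubation.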
p53ts 39C kill – cytotoxicity in p53ts cells at nonpermissive temperature | H1299-p53A138V viability at 39C, ATP luminescence, 24 h | Potency, µM (titrated, usually from 46.1 µM), for the others: top-dose activity change, negative = cell killing, usual class: cytotoxic | 130,000 compounds, 1.5% hits | AID 902; note: % is set by controls: 0 for no effect and ±100 for the full control effect; nearly all actives have a fitted effect of over 55% in size
Peg3 imprint – genomic imprint erasure induction; mouse ES Peg3-LacZ reporter, beta-gal luminescence, 40 h; Potency, µM (highest dose often 60.7 µM), for the others: at the highest dose activity change, positive = activation, hits mostly activators; 110,000 compounds, 0.02% hits
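Gelatin-coated wells received 300 freshly trypsinized female ES cells with a Peg3LacZ-Neo reporter on the maternal allele, then incubated 40 hours at 37C. BetaGlo was added for 5 minutes at room temperature before a single luminescence read.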
Starred values were filed as active, the others as inactive; ? = inconclusive; / = no result shown; [ ] = dose if it differs, or a comment. Compounds with a hit are over-represented: about 2.4% of the library has one in this group of screens. Unless noted, calls come from the whole dose curve; as a rule, active = well fitted curve in the direction sought with a large enough effect; inconclusive = small, poorly fitted or top-dose-only effect, or another doubt; inactive = no such curve, though single readings can be large; an effect the other way counts as inactive or inconclusive. Potency is the fitted concentration of half-maximal effect.

SMILES	p53ts 32C kill	IkB sig inh	FLuc inh	p53ts 39C kill	Peg3 imprint
O=C(Nc1ccc(-c2noc(CCc3ccccc3)n2)cc1)c1ccco1	?	?	10µM*	10µM*	-61%
O=C(NC1CC1)c1ccc(-c2nc3ccccc3s2)s1	0.5µM*	?	1.6µM*	0.4µM*	-83%
O=C1OCCC1Sc1nnc(-c2ccc(Br)cc2)o1 (stereo not given)	?	?	16µM*	-20%	-63%
c1ccc(-c2ccc(-c3ccc(C4=NCCN4)cc3)o2)cc1	-1%[9.22 µM]	-4%[11.4 µM]	-1%[11.4 µM]	-14%[9.22 µM]	-16%[10.9 µM]
COc1cccc2cc(C(C)=O)c(=O)oc12	9%	1%	-1%	1%	-3%
COc1ccc(-c2cn3c(n2)sc2cc(C(=O)NC(C)C45CC6CC(CC(C6)C4)C5)ccc23)cc1 (stereo not given)	1%	?	/	-5%	13%[10.9 µM]
CCSc1nc(N)c2c3c(sc2n1)CCC3	/	/	-16%[25.5 µM]	/	/
O=C(CSc1nnc2[nH]c(=O)cc(-c3ccccc3)n12)Nc1ccc(F)cc1F	?	6%	/	3.2µM*	4%[10.9 µM]
O=C(CCC1N=C2c3ccccc3N=C(SCc3cccc(F)c3)N2C1=O)NCc1cccs1 (stereo not given)	11%	?	/	-1%	-17%[10.9 µM]
CCOc1cccc(NC(=O)C2CC(=O)N(C)C(=Nc3cccc(OC)c3)S2)c1 (stereo not given)	?	20%	/	13µM*	-17%[10.9 µM]
COc1ccccc1CNC(=O)c1cc2ccc3ccc(C)[nH]c3c2n1	4%	?	/	-20%	5%[10.9 µM]
CCOC(=O)c1cc(-c2ccc(N)cc2)sc1N	-17%	-1%	13µM*	-18%	-10%
COc1ccc(OC)c(NC(=O)c2ccc3nc(-c4ccccc4)c(-c4ccccc4)nc3c2)c1	/	/	/	1%	/
O=C1OCCC1Sc1nnc(-c2ccco2)o1 (stereo not given)	5%	-1%	0%	8%	-9%
Cc1ccc(C)c(N2CCN(S(=O)(=O)c3c(C(=O)N4CCC(C)CC4)c(C)n(C)c3C)CC2)c1	2%	?	/	32%	7%[10.9 µM]
CN(c1ccccc1)S(=O)(=O)c1ccc(NC(=O)c2nc(S(C)(=O)=O)ncc2Cl)cc1	?	?	/	3.2µM*	-39%[10.9 µM]
Cc1cc(=O)n2[nH]c(-c3ccc(Cl)cc3)cc2n1	?	?	16µM*	?	-17%
Fc1ccc(-c2nnc(Cc3nnc(-c4ccc(F)cc4)o3)o2)cc1	5%	4%	-5%	-2%	7%
O=C(COc1ccccc1Cl)N(Cc1cccc(F)c1)C1CCS(=O)(=O)C1 (stereo not given)	2%	?	/	-19%	11%[10.9 µM]
O=C(NNC(=S)NC1CCCCC1)c1ccc2c(c1)OCO2	/	/	/	-7%	/
COc1ccc(-c2csc(NCc3ccco3)n2)cc1C	-26%	3%	7.9µM*	?	-24%
Cc1cc(C)cc(NS(=O)(=O)c2ccc3[nH]cc(C(=O)NCc4ccco4)c(=O)c3c2)c1	?	?	0%	2µM*	-26%
CCOc1cc2sc(N3CCC(C(=O)Nc4ccc(C)cc4C)CC3)nc2cc1Br	-13%	?	/	?	?
Cc1cccc(C(=O)Nc2sc3c(c2C(=O)O)CCCC3)c1	?	?	/	13µM*	-71%[10.9 µM]
COc1ccc(CC(=O)Nc2cc(C)on2)cc1	-7%	3%	-3%	-12%	-6%
SMILES	p53ts 32C kill	IkB sig inh	FLuc inh	p53ts 39C kill	Peg3 imprint
O=C1C=CC2=C3c4cc(O)c(O)cc4C[C@@]3(O)COC2=C1O	/	2%[11.4 µM]	-11%[11.4 µM]	/	/
COc1ccc(Cc2nn3c(Cn4nnc5ccccc54)nnc3s2)cc1	-28%	1%	16µM*	-17%	-19%
CCCN=Cc1sc2ccc(OCC)cc2c1O	?	3%	16µM*	-21%	-20%
O=C(Nc1nc2ccccc2s1)c1ccc(S(=O)(=O)N2CCCC2)cc1	-1%	?	/	-14%	15%[10.9 µM]
CCCCCCC/C=C\CCCCCCCCC(=O)O	-5%	20%	-3%	11%	-11%
CCc1cccc(-n2nnc(-c3nsc(NC(=O)c4cccs4)n3)c2C)c1	-19%	-1%	/	10µM*	-20%[10.9 µM]
CN(C)c1ccc(-c2nc(N3CCNCC3)c3ccccc3n2)cc1	13µM*	-5%[11.4 µM]	-6%[2.29 µM]	10µM*	-65%
Cc1ccc(-c2cc3c(nn2)-c2ccccc2C3=O)cc1	0.5µM*	?	0.25µM*	0.4µM*	-95%
N[C@H](CCCC(=O)O)C(=O)O	-15%	-8%	-11%	11%	/
Cc1ccc(C)c(NC(=O)CCc2c(C)nn(-c3ccc(N4CCCC4)nn3)c2C)c1	-1%	1%	/	-8%	10%[10.9 µM]
CCOc1ccc(N(CC)C(=O)c2cc3c(s2)-c2ccc(Cl)cc2SC3)cc1	-11%	2%	/	20µM*	-4%[10.9 µM]
O=c1cc(-c2ccc(O)cc2)oc2cc(O)cc(O)c12	16%[1.84 µM]	?	?	42%	-36%
CC(C)c1ccc2oc(-c3cc(N)ccc3O)nc2c1	13µM*	?	0.5µM*	16µM*	-70%
O=C(Nc1ccc(OC(F)(F)F)cc1)c1cc(-c2ccc(Cl)cc2)on1	11%	0%	/	27%	-2%[10.9 µM]
Nc1ncnc2c1ncn2[C@@H]1O[C@H](CO)[C@H](O)[C@H]1O	/	/	/	/	1%
O=C1c2ccc(O)c(O)c2C(=O)c2c(O)ccc(O)c21	?	/	/	5µM*	-18%
CC(C)(C)C(=O)Nc1ccc(Cl)c(-c2nc3ccccc3[nH]2)c1	-4%	?	/	3%	-12%[10.9 µM]
COc1ccc(-c2cc(C(=O)NCCc3ccccc3)c3c(-c4ccccc4)[nH]nc3n2)cc1	?	?	/	13µM*	-5%[10.9 µM]
CCOc1cccc(-c2nc3ccccc3c(=O)o2)c1	10µM*	?	/	10µM*	-29%[10.9 µM]
Cc1cc(-n2c(SCc3ccccc3F)nc3[nH]ncc3c2=O)ccc1Cl	12%	?	/	16µM*	-11%[10.9 µM]
CCS(=O)(=O)c1ncc(Cl)c(C(=O)Nc2ccccc2)n1	?	?	/	4µM*	-38%[10.9 µM]
COc1ccc(-n2nc3cc(C)c(N)c(Br)c3n2)cc1	13µM*	?	4µM*	13µM*	-28%
CCN(CCO)CCCC(C)Nc1ccnc2cc(Cl)ccc12 (stereo not given)	-6%	/	/	1%	-8%
O=c1[nH]c(Nc2nc3ccccc3o2)nc2c1CCCC2	13µM*	/	/	?	/
